Compound activity deposited in PubChem BioAssay by several laboratories.
phage Ecoli inh: growth loss of phage-infected E. coli, primary screen, RecBCD inhibitor project, absorbance, with phage, HTS; inhibition, % at 11.9 µM; actives 0.26% (n = 360,000); in the data active = inhibition above about 11%
AddAB inh: growth inhibition of E. coli expressing H. pylori AddAB, primary screen, AddAB inhibitor project, absorbance; actives 0.29% (n = 330,000); inhibition, % at 11.9 µM; in the data active = inhibition above about 12%;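 note: 0% = vehicle wells of infected cells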
E coli growth-1: E. coli V3065 growth inhibition, primary screen, counter-screen for AddAB inhibitor project, absorbance, OD600; 18 h; inhibition, % at 11.9 µM; actives 0.27% (n = 330,000); AID 449728, 2010;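 active = inhibition above the campaign's mean inhibition across all tested compounds plus 3 SD, cut at about 9.9% in these data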;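 note: uninfected addAB+ strain grown without phage in ampicillin broth; 0% = DMSO wells and 100% = ciprofloxacin 0.95 µg/ml wells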
E coli growth-2: E. coli growth inhibition, primary screen, OD600. Escherichia coli growth, 23 h; active compounds read low. OD600 absorbance (test concentration not listed). actives 0.21% (n = 330,000);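 active = OD600 absorbance below the run mean of sample wells minus 3.6 SD, in any replicate, cut at about 0.56 in these data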
Tat transport: E. coli Tat export inhibitors, primary screen, MC4100, TorA-mCherry reporter, fluorescence, single point; inhibition, % at 10 µM; actives 0.036% (n = 340,000);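 active = mean replicate inhibition at least 50% and at least half of replicates individually reaching 50%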;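 note: exported cargo escapes ClpAP degradation while cytoplasmic cargo is degraded and loses fluorescence; 0% = median of neutral control wells and 100% = median of NaSCN control wells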
AddAB confirm: growth loss of phage-infected E. coli expressing H. pylori AddAB, confirmation, AddAB inhibitor project, absorbance, E. coli V3065, T4 phage, triplicate | shares compounds with AddAB inh | OD; T4 phage with gene 2 nonsense mutations | inhibition, % at 11.9 µM | actives 64% (n = 880) | AID 488942, 2010;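 active = mean inhibition above a set limit taken from the earlier primary screen, cut at about 13% in these data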;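 note: higher means less bacterial growth since AddAB block lets phage replicate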
RecBCD counter: growth loss of RecBCD+ E. coli with mutant T4 phage, counter-screen for AddAB inhibitor project, absorbance, V66 E. coli. shares compounds with AddAB inh. OD growth. inhibition, % at 11.9 µM. actives 73% (n = 880);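 active = mean inhibition above the mean of solvent-only control wells plus 3 SD, cut at about 4% in these data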;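 note: optical density read after an 18 h incubation at 37 °C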
bact viab count: bacterial viability inhibition counter-screen, confirmation, counter-screen for AddAB inhibitor project, absorbance | actives 35% (n = 880) | shares compounds with AddAB inh | absorbance (AddAB counterscreen) | inhibition, % at 11.9 µM; in the data active = inhibition above about 25%
* = called active by the depositor; nt = no result shown. An excerpt weighted towards active compounds, which were near 0.5% of everything screened.

SMILES | phage Ecoli inh | AddAB inh | E coli growth-1 | E coli growth-2 | Tat transport | AddAB confirm | RecBCD counter | bact viab count
O=C(NCc1cccnc1)Nc1ccc2c(c1)OCO2 | 3 | 14* | 0 | 0.68 | 0 | -2 | 1 | -1
O=[N+]([O-])c1ccc(/C=N/N=C/c2ccc([N+](=O)[O-])o2)o1 | 8 | nt | nt | nt | -2 | nt | nt | nt
CC(C)N=C(N)N=C(N)Nc1ccc(Cl)cc1 | 6 | -2 | 4 | 0.64 | 15 | nt | nt | nt
Cc1cccc2cc(C#N)c(N3CCOCC3)nc12 | 2 | 3 | -1 | 0.67 | -3 | nt | nt | nt
COc1cc(C=NNC(=O)CCc2n[nH]c(=O)[nH]c2=O)ccc1O | nt | nt | nt | 0.7 | nt | nt | nt | nt
COc1cc(CCCN2C(N)=NCC2Cc2ccc(O)cc2)cc(OC)c1OC (stereo not drawn) | nt | nt | nt | 0.7 | nt | nt | nt | nt
CC(=O)c1cccc(NC(=O)CCNS(=O)(=O)c2cccc3nonc23)c1 | 5 | 13* | 7 | 0.68 | -17 | 6 | 4.5* | 5
C#CCOCCOCCOCCNc1nc(N2CCN(C(=O)C(CCCCN)n3cc(C(N)CO)nn3)CC2)nc(N2CCN(C(=O)C(Cc3ccc(O)cc3)n3cc(C(N)C(C)CC)nn3)CC2)n1 (stereo not drawn) | nt | nt | nt | 0.67 | nt | nt | nt | nt
COc1ccc(S(=O)(=O)N/N=C\c2ccc([N+](=O)[O-])o2)c(OC)c1 | 10 | 30* | 24* | nt | -21 | 100* | 8.3* | 40*
CCCCCCCCn1ccc(=N)cc1 | 2 | 13* | 10* | 0.61 | -6 | -3 | 0 | -2
CC(C)Cc1cc(C(=O)NCCN2CCOCC2)no1 | 2 | 19* | 4 | 0.72 | -8 | -2 | 1 | -1
O=C(CSc1nc2ccccc2o1)Nc1ccc(N2CCOCC2)cc1 | 10 | 13* | 13* | 0.56 | -11 | 15* | 9.7* | 12
O=C1CN(S(=O)(=O)c2cc(Br)ccc2Br)CCN1 | 2 | 2 | 0 | 0.69 | -3 | nt | nt | nt
CCN(CC)c1ccc(C=Nn2c(=S)[nH]nc(C)c2=O)cc1 | nt | nt | nt | 0.73 | nt | nt | nt | nt
O=C(O)c1ccnc(Cl)c1 | 1 | 1 | -1 | 0.65 | -7 | nt | nt | nt
CCOc1ccc(CN(C)Cc2cc(=O)oc3cc(C)c(Cl)cc23)cc1 | 2 | 20* | 15* | 0.69 | 3 | -1 | -1 | -3
CC1=NN(/C(=N/c2nnc(C)s2)Nc2ccccc2)[C@H](c2ccc(C)cc2)S1 | nt | nt | nt | 0.72 | nt | nt | nt | nt
Cc1ccc(S(=O)(=O)N=C(CN2CCCCC2)N2CCOCC2)cc1 | nt | nt | nt | 0.65 | nt | nt | nt | nt
Cc1c(Br)c([N+](=O)[O-])nn1C(C)C(=O)NCc1ccco1 (stereo not drawn) | 2 | 17* | 6 | 0.64 | 8 | 17* | 3 | 12
Cn1ccnc1SCC(=O)c1ccc(O)cc1 | 1 | 0 | -1 | 0.69 | 4 | nt | nt | nt
O=C(NC(=S)NNC(=O)c1ccccc1O)c1ccco1 | 6 | 14* | 2 | 0.37* | -1 | 17* | 17* | 37*
Cc1ccc(Cn2c(C)c3cnn(CC(=O)NC4CCCC4)c(=O)c3c2C)cc1 | 3 | 99* | 86* | 0.71 | -9 | 3 | 1 | -2
CCn1cc(C(=O)O)c(=O)c2cnc(N3CCN(C(=S)Nc4ccc(F)cc4)CC3)nc21 | -3 | 18* | 25* | 0.6 | nt | 25* | 1 | 10
COc1cc(C=NOCC(=O)NC2CCCCC2)ccc1OCc1ccccc1 | nt | nt | nt | 0.7 | nt | nt | nt | nt
O=C(Nc1cc(C(F)(F)F)ccc1-n1cncn1)c1ccc([N+](=O)[O-])o1 | 10 | 18* | 14* | 0.66 | 1 | 73* | 5.7* | 19
SMILES | phage Ecoli inh | AddAB inh | E coli growth-1 | E coli growth-2 | Tat transport | AddAB confirm | RecBCD counter | bact viab count
CCCNC(=O)Cn1c(=O)oc2cc(S(=O)(=O)N3CCCC3)ccc21 | -2 | 55* | 37* | 0.76 | 0 | -2 | -1 | -4
CCOC(=O)C=C1CN(C(C)c2ccccc2)S(=O)(=O)c2ccccc21 (stereo not drawn) | nt | nt | nt | 0.69 | nt | nt | nt | nt
O=C1c2cccc3c([N+](=O)[O-])ccc(c23)C(=O)N1O | 44* | 35* | 50* | nt | 81* | 86* | 74* | 81*
COc1ccc(-c2oc3cc(OC(C)=O)cc(OC(C)=O)c3c(=O)c2OC)cc1 | 2 | nt | nt | 0.64 | -3 | nt | nt | nt
O=C(NCCCn1ccnc1)C(=O)NCC(c1ccco1)N1CCN(c2ccccc2)CC1 (stereo not drawn) | 1 | 0 | 2 | 0.72 | 0 | nt | nt | nt
O=C1CSC(=S)N1/N=C/c1ccc2c(c1)OCCO2 | 1 | 5 | 9.9* | nt | 7 | nt | nt | nt
O=C(Nc1ncccn1)c1ccc([N+](=O)[O-])o1 | 14* | 60* | 9 | 0.49* | 7 | 96* | 5.6* | 18
CCCS(=O)(=O)N1CCC(C(=O)NCc2ccccc2Cl)CC1 | 6 | 12* | 7 | 0.73 | -5 | 14* | 5.8* | 12
O=C(NN=Cc1ccc([N+](=O)[O-])o1)C1CC1 | nt | nt | nt | 0.065* | nt | nt | nt | nt
OC1OC(c2ccc3c(c2)OCO3)C2COC(c3ccc4c(c3)OCO4)C12 (stereo not drawn) | nt | nt | nt | 0.69 | nt | nt | nt | nt
O=C(NC(=Nc1nc2ccccc2o1)NC(=O)c1ccccc1)c1ccccc1 | 6 | 1 | 0 | 0.65 | -9 | nt | nt | nt
CCCCCCCCC[n+]1cccc2c3ccccc3ccc21 | nt | 15* | 16* | 0.49* | -12 | 9 | 6.6* | 7
COc1ccc([N+](=O)[O-])cc1NC(=O)C(C)OC(=O)C1CCC1 (stereo not drawn) | 0 | 98* | 95* | 0.62 | -11 | -3 | -2 | -5
CCn1cc(C(=O)NCc2ccccn2)c(=O)c2cc(F)c(N3CCN(C)CC3)cc21 | 6 | 98* | 93* | nt | 5 | 99* | 16* | 98*
CC(=O)Oc1ccc(C(=O)Cc2ccccn2)c(O)c1 | 3 | 3 | -1 | 0.65 | 56* | nt | nt | nt
O=C1C2CCCN2C(c2ccccc2)N1c1cccc(Cl)c1 (stereo not drawn) | 2 | 119* | 1 | 0.65 | 2 | -3 | 0 | -3
Cc1ccc(CN2C3c4ccccc4CC3OCCS2(=O)=O)cc1 (stereo not drawn) | nt | nt | nt | 0.65 | nt | nt | nt | nt
CCOc1ccc(-c2cc(C(=O)NN=Cc3cccnc3)c3ccccc3n2)cc1 | nt | nt | nt | 0.73 | nt | nt | nt | nt
O=C1CC(c2ccc(S(=O)(=O)NC3CC3)cc2)CN1 (stereo not drawn) | 3 | 3 | -1 | 0.74 | -7 | nt | nt | nt
O=C(CN1C(=O)S/C(=C\c2ccc(O)cc2)C1=O)c1ccccc1 | 3 | 1 | 0 | nt | -12 | nt | nt | nt
O=C(N/N=C/C(Br)=C\c1ccccc1)c1ccc2nc[nH]c2c1 | 5 | 12* | 0 | nt | 9 | 1 | 2 | -2
